IL1B secr inh – blocks inflammasome-driven IL-1 beta release | THP-1 LPS/ATP IL-1B secretion, AlphaLISA, 16 h; stronger effect = lower value | activity change, % at 57.5 µM | 360,000 tested, 4.7% active | AID 743279; in the data active = activity change below about -50%; inconclusive = mostly about -30% to -49%
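THP-1 cells pretreated 1 hr with compounds (up to 57.5 uM final), then stimulated with LPS (250 ng/mL final) plus ATP (1.25 mM final); secreted IL-1B measured by AlphaLISA after 16 hr, decreased signal indicating inhibition.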
Giardia killer – kills Giardia lamblia | Giardia lamblia trophozoite viability | activity change, % at 7.66 µM, hits read low | 340,000 tested, 0.15% active; in the data active = activity change below about -80%; inconclusive = between about -30% and that limit;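 note: parasites exposed to compound for two days anaerobically before the ATP read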
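Anaerobic 48 hrs incubation at 37 deg C of 100 trophozoites/well with test compounds; ATPLite 1-Step luminescence, 15-30 min RT, reports cellular ATP as viability.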
TDP1 inh – blocks human tyrosyl-DNA phosphodiesterase 1; 350,000 tested, 0.28% active; recombinant TDP1, AlphaScreen DNA substrate cleavage; Potency, µM (titrated, usually from 130 µM), for inactives: at the top dose activity change, negative = inhibition, actives largely listed as inhibitors; Q9NUW8; note: potency is the fitted concentration of half-maximal effect; nearly all actives have a fitted effect of over 40% in size
Target sequence (Q9NUW8 whole entry, looked up): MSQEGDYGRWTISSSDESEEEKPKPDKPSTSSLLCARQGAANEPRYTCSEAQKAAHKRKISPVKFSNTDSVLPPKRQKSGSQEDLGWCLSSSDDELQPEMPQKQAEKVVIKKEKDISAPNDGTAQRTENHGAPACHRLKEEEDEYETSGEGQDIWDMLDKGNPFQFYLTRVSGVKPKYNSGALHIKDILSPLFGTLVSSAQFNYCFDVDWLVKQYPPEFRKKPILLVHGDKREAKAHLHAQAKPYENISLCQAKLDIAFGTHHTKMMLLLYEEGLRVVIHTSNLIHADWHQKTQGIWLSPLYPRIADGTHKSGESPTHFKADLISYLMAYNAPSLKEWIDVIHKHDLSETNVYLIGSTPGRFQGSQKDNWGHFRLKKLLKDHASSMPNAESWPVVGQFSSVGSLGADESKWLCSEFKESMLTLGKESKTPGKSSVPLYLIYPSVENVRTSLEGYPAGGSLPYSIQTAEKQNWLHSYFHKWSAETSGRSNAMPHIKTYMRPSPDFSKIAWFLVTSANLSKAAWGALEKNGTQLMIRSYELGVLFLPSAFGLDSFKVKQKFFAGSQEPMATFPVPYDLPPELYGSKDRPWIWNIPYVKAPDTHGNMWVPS
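Recombinant human Tdp1 (E. coli-expressed, 1 nM final) preincubated with compounds 15 min at room temperature, then 5'-biotin/3'-phosphotyrosine-FITC DNA substrate (15 nM final) added for 5 min. AlphaScreen beads (10 ug/ml final) added 10 min; cleavage lowers signal.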
ELG1 DNA repair – blocks ELG1-dependent DNA repair in HEK293T cells | HEK293T ELG1-luciferase reporter, luminescence, 16 h; DNA damage induced by 5-fluorouridine | Potency, µM (doses to about 46.1 µM), for the others: at the highest dose activity change, negative = inhibition, hits mostly inhibitors | 330,000 tested, 2.3% active; note: potency is the fitted concentration of half-maximal effect; nearly all actives have a fitted effect of over 55% in size
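Quantitative HTS, concentration-response format. 2,000 cells/well co-treated with 5-fluorouridine and compound, 16 hr in 5% CO2 at 37 °C; ONE-Glo luminescence read after 30 min.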
DT40 TDP1 no CPT – qHTS for Inhibitors of human tyrosyl-DNA phosphodiesterase 1 (TDP1): qHTS in cells in absence of CPT; DT40 Tdp1-/- hTDP1 cells, no CPT, ATP luminescence, 48 h; Potency, µM (top dose mostly 46.2 µM), for inactives: at the top dose activity change, negative = growth inhibition, most hits filed as inhibitors; 420,000 tested, 15% active; note: potency is the fitted concentration of half-maximal effect; nearly all actives have a fitted effect of over 55% in size
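A cellular qHTS used chicken DT40 cells lacking endogenous Tdp1 but carrying stably transfected human TDP1. Compounds were applied without camptothecin, and cell growth kinetics were judged by ATP-dependent luminescence after ≥48 hr.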
DT40 TDP1 CPT – DT40-hTDP1 cell growth loss with CPT. 420,000 tested, 12% active. Potency, µM (series often up to 46.2 µM), without a hit: at the top dose activity change, negative = growth inhibition, usual class: inhibitors. chicken DT40 Tdp1-/-;hTDP1 cells + 20 nM CPT, ATP luminescence, 48 h; note: potency is the fitted concentration of half-maximal effect; nearly all actives have a fitted effect of over 55% in size
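Chicken DT40 Tdp1-/- cells complemented with human TDP1, 400 cells/well, exposed to compounds plus 20 nM camptothecin for at least 48 h at 37 C; viability read as ATP content by CellTiter-Glo luminescence.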
Starred values were filed as active, the others as inactive; ? = inconclusive; . = not tested or not shown; ! = not active in a repeat; [ ] = dose if it differs, or a comment. An excerpt weighted towards active compounds, which were near 19% of everything screened. Unless noted, calls come from the whole dose curve; as a rule, active = well fitted curve in the direction sought with a large enough effect; inconclusive = small, poorly fitted or top-dose-only effect, or another doubt; inactive = no such curve, though single readings can be large; an effect the other way counts as inactive or inconclusive. % is set by controls: 0 for no effect and ±100 for the full control effect.

SMILES | IL1B secr inh | Giardia killer | TDP1 inh | ELG1 DNA repair | DT40 TDP1 no CPT | DT40 TDP1 CPT
CN(C)c1nc(-c2cn(CCC#N)c3ccccc23)cs1 | -24.7 | -3.9 | -2.8% | 6.5% | ? | ?
COc1cc(/C=C(/C#N)C(=O)Nc2ccccc2)c(Br)cc1OCc1ccc(C(=O)O)cc1 | 9.0 | -7.5 | 3.9% | ? | ? | -21.0%
COc1ccc(NC(=O)CCCC(=O)OCC(=O)c2cccc(OC)c2)cc1 | -7.9 | -3.3 | 2.4% | 28.7% | -8.7% | 4.0%
CCc1ccc[n+](-c2[nH]c(=O)sc2/C=N/N=C(\[O-])c2cccnc2)c1 | 0.0 | -2.7 | -0.6% | 12.6% | 11.4% | -2.3%
COc1ccc(CCN2C(=O)c3[nH]nc(-c4ccccc4O)c3C2c2ccc(OC)cc2)cc1 (configuration not stated) | . | . | 9.8% | . | ? | ?
COc1ccc(-c2[nH]c3ccccc3c2SCCNC(=O)c2cc(OC)c(OC)c(OC)c2)cc1 | . | . | 2.9% | . | 3.66µM* | 5.17µM*
COC(c1ccccc1)c1nnc(CCC(=O)N(C)Cc2cccc(-n3cccn3)c2)o1 (configuration not stated) | -13.8 | -15.4 | 0.0% | ? | 15.6% | -16.4%
Cc1ccc(Cl)cc1-n1c(CCC(=O)O)ccc1-c1cccs1 | . | . | . | . | 0.7% | 11.2%
CC(/C=C1\SC(=S)N(NC(=O)c2ccc(O)cc2)C1=O)=C\c1ccccc1 | -75.7* | 3.5 | -2.7% | ? | 4.1% | -16.7%
COCCN(C(=O)c1cc2c(s1)CCC2)c1c(N)n(CC(C)C)c(=O)[nH]c1=O | -13.0 | -22.6 | ? | 17.2% | -6.0% | 1.4%
O=C(NCCc1ccc(Cl)cc1)Nc1ccc(F)cc1 | -25.9 | 8.4 | 0.0% | -1.4% | ? | ?
CCOc1cc(NC(=O)c2cccs2)c(OCC)cc1NC(=O)CCC(=O)NCCN1CCOCC1 | -20.1 | 0.8 | 1.2% | -7.5% | -25.5% | 5.8%
CCN(CC)S(=O)(=O)c1cc(NC(=O)CNc2c(C)n(C)n(-c3ccccc3)c2=O)ccc1C | -4.3 | 4.3 | 2.7% | -8.7% | -1.6% | -2.6%
CCOC(=O)C1CCCN(S(=O)(=O)c2ccc3[nH]c(=O)oc3c2)C1 (configuration not stated) | . | . | 6.9% | . | ? | -27.2%
Cc1ccc(NC(=O)CSc2nnc(Cn3c(=O)sc4ccccc43)n2C)cc1Cl | 52.7 | -18.1 | 2.6% | -1.5% | -21.6% | -2.8%
CC(=O)Nc1cccc(C(=O)N(CCc2ccccc2)Cc2ccccc2)c1 | -10.9 | 0.0 | -9.4% | 4.7% | ? | -24.2%
CCCCCCCCN1[C@@H](CC(=O)OC)c2ccc(/C=C/C(=O)OC)cc2S1(=O)=O | . | . | . | . | -7.1% | -0.3%
COc1ccc(/C=C(/NC(=O)c2ccco2)C(=O)Nc2ccc(C(=O)O)cc2)cc1 | -11.0 | -5.1 | 0.4% | -0.6% | -0.1% | -1.1%
CCCCN(CCCNC(=O)c1ccc2nc(N3CCOCC3)sc2c1)Cc1ccccc1 | 30.7 | 0.4 | 4.0% | -26.5% | 16.4µM* | ?
COc1ccc(OC)c(S(=O)(=O)NCCS(=O)(=O)N2CCN(c3ccccc3)CC2)c1 | 1.0 | 17.8 | 5.1% | -6.6% | 16.4µM*! | 20.6µM*!
CCC1(c2ccc(F)cc2)NC(=O)N(CC(=O)N2CCN(C(=O)c3cccs3)CC2)C1=O (configuration not stated) | 4.8 | 1.3 | -8.7% | -8.1% | 2.9% | ?
CCc1c(C)c2cc3c(c(C)c2oc1=O)OCN(CCc1ccccc1F)C3 | . | . | 3.7% | . | 16.4µM* | 13µM*
CC(C)CN1CCCC2(CCN(C(=O)c3cccc(F)c3)CC2)C1 | . | . | . | . | -9.2% | 1.1%
Cc1ccc(N2CCn3c2nc2c3c(=O)n(Cc3cccc(Cl)c3)c(=O)n2C)cc1C | . | . | 7.8% | . | -20.7% | ?
O=C(C[C@H]1C(=O)N(Cc2ccccc2)C[C@@H]1c1ccc(Br)cc1)Nc1ccc(Br)cc1 | -14.7 | . | . | . | 25.9µM* | 25.9µM*
SMILES | IL1B secr inh | Giardia killer | TDP1 inh | ELG1 DNA repair | DT40 TDP1 no CPT | DT40 TDP1 CPT
COC(=O)C1=CN(Cc2ccccc2)C=C(C(=O)OC)C1c1cc(F)ccc1F | -22.5 | 8.1 | . | -7.2% | ? | -18.8%
Cc1cc(C)cc(N2C(=O)CS(=O)(=O)C23C(=O)N(Cc2ccc(F)cc2)c2ccc(C)cc23)c1 (configuration not stated) | . | . | 0.0% | . | 20.6µM* | 18.4µM*
CCC(Cc1ccccc1)NC(=O)C1CC1 (configuration not stated) | 7.7 | -19.6 | . | 1.0% | 11.1% | 0.5%
O=[N+]([O-])c1cccc(SSc2cccc([N+](=O)[O-])c2)c1 | ? | -5.7 | . | . | 4.61µM* | 3.66µM*
CC1=C(C(=O)OCc2ccccc2)C(c2ccccc2OC(F)F)NC(=O)N1 (configuration not stated) | -7.4 | -7.1 | 6.2% | ? | ? | 29.1µM*
Cc1cccc(OCC(=O)NCC(=O)N/N=C/c2ccc(O)cc2O)c1 | 187.6 | -2.8 | 0.6% | ? | 5.8µM* | 16.4µM*
Nc1ccc(C(=O)Nc2ccc(NC(=O)c3ccco3)c(O)c2)cc1 | -19.8 | 14.2 | -5.0% | -3.6% | 16.4µM* | ?
CCCCCCOc1ccc(C2C(=O)N(C3CCCCC3)CC(=O)N2CCCC)cc1 (configuration not stated) | . | . | -7.8% | . | ? | ?
CC(C)OC(=O)CC(=O)CSc1nc2c(cc1C#N)CCCCCC2 | 26.7 | -16.3 | -2.3% | ? | -8.3% | 3.0%
O=C(Nc1ccc(-c2nc3cccnc3s2)cc1)c1ccco1 | -23.2 | -10.1 | 2.1% | ? | 13µM* | ?
COc1ccc(S(=O)(=O)Nc2ccccc2OC)cc1NC(=O)Cc1cccs1 | 0.1 | 11.4 | 3.0% | 2.5% | 20.6µM* | ?
COc1ccc(OCCNC(=O)C2(C)CCN2Cc2ccc(SC)cc2)cc1 (configuration not stated) | -9.5 | . | . | . | 16.4µM* | ?
O=C(N/N=C/c1c[nH]c2ccc(Br)cc12)c1ccn(Cc2ccc(Cl)cc2Cl)n1 | ? | 3.8 | 2.1% | -14.8% | 20.6µM* | ?
CCNC(=O)C1(C)CCN(Cc2ccc(-c3ccccc3)cc2)C1 (configuration not stated) | -8.0 | . | . | . | 20.6µM* | ?
CC(Nc1nc(-c2ccc(F)cc2)cs1)c1nc2cc(Cl)c(N3CCCCC3)cc2n1CCCO (configuration not stated) | -6.7 | -13.2 | . | . | 5.8µM* | 7.31µM*
Cc1ccc(NC(=O)C2C(=O)N(CCO)C3(C)CC2c2ccccc2O3)cc1 (configuration not stated) | -15.4 | -11.2 | 4.8%[56.1 µM] | ? | -17.9% | -17.6%
CCOc1ccc(CCNC(=O)c2ccc3nc(N4CCC(C)CC4)sc3c2)cc1OCC | . | . | 2.5% | . | 5.17µM* | 6.51µM*
Cc1ccc(Cn2c(C3CCCN3c3nc(C)cs3)nc3cc(C(=O)NCCCO)ccc32)cc1 (configuration not stated) | -3.1 | 10.5 | . | . | 2.2% | -14.6%
Cc1cccc(NC(=O)CSc2ccc(-c3ccccn3)nn2)c1 | . | . | 5.1% | . | ? | ?
COc1ccc(F)cc1-c1cc(NC=O)c2ncc(-c3cccc(C(=O)N(C)C)c3)n2c1 | -15.3 | . | . | . | 23.1µM* | ?
CC(C)c1nc(CN(C)C(=O)N[C@H](C(=O)N[C@@H](Cc2ccccc2)C[C@H](O)[C@H](Cc2ccccc2)NC(=O)OCc2cncs2)C(C)C)cs1 | . | . | -2.0% | . | 21.1µM*! | 16.8µM*!
